Results on 42 sequences are retold here after publication PMC7819943, “Rice protein-binding microarrays: a tool to detect cis-acting elements near promoter regions in rice”.

The full ranking holds about 68,000 sequences; the median of “fluorescence intensity (a.u.)” is about 9,100, and the highest 2% start at about 16,000. This is one part of a sample in which the highest values are shown more often than they occur.

Sequence of OsWRKY34 (Q0JBA9 entry or part of it): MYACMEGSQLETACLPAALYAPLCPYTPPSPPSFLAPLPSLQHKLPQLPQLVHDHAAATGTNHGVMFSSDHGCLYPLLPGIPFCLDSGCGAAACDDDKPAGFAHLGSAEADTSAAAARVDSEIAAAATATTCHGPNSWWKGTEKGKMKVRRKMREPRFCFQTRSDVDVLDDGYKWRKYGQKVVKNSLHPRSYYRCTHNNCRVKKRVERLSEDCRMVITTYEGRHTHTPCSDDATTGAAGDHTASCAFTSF

The experiment concerns the target OsWRKY34 (Oryza sativa, UniProt Q0JBA9 1-250). Nature of the experiment: protein-binding microarray (RPBM); PBS, 2% BSA, 51.3 ng/ul salmon testes DNA, 50 uM zinc acetate, 200 nM TF, 25 C, 1 h; high values mean tight binding. Particulars: protein: recombinant; tags: N-terminal polyhistidine and DsRed monomer fusion (pET32a); label: CyDye5-dUTP incorporated in the synthesized complementary strand; 3' TTTTT single-stranded linker to array surface; dsDNA, one strand shown. In short, it runs like this:
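Polyhistidine-tagged DsRed fusions of transcription factors, joined at the N-terminus, were expressed in E. coli BL21-CodonPlus and isolated on Ni–NTA. They were incubated at 200 nM for 1 h at 25 °C on a custom Agilent array, double-stranded and BSA-blocked, in PBS with 2% BSA, salmon testes DNA and 50 µM zinc acetate. The binding signal is per-feature fluorescence intensity (arbitrary units) read on an Axon 4000B scanner after washing.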
As for “TTTTTAATAGATGACGCTGTTGACTTTTTCCCACATGTTTCGGAGTCACCTAGTGCAG”, the binding signal is 24200 fluorescence intensity (a.u.).

Take “TTTTTTGTTTTTTCTTTGAATTCTTTCCTTACGATTTTTGCGGAGTCACCTAGTGCAG”: the binding signal is 13400 fluorescence intensity (a.u.).

For “GGGCTGTTATCTCTGATGTGTTTTCTGCCTCTCATGTCATCGGAGTCACCTAGTGCAG”, the binding signal is 17000 fluorescence intensity (a.u.).

For the sequence “CCAGACAGCTTCAGTTTGCAACGTACCCAAGTAAGAAACACGGAGTCACCTAGTGCAG”, the binding signal is 9150 fluorescence intensity (a.u.).

On to “ACATCTTATTTCCCTGGGTGGGGAGATTCTAGTTAAAATTCGGAGTCACCTAGTGCAG”, for which the binding signal was 19000 fluorescence intensity (a.u.).

Turning to “CGCTCGGCGGTGAGGTGGAGGTGGAGGTGGGTGGGAGATGCGGAGTCACCTAGTGCAG”, the binding signal is 12900 fluorescence intensity (a.u.).

“GAGGTAGGGAGAGGTTTCGTTAGGGTTTCGGGCGGGGATGCGGAGTCACCTAGTGCAG”: the binding signal was 19900 fluorescence intensity (a.u.).

On to “CCTTTGTTCTTGCCGTCTCTTTTTTTTTTTTACAGAAGAACGGAGTCACCTAGTGCAG”, for which the binding signal is 14600 fluorescence intensity (a.u.).

Regarding “GATACTCCCTCCATCCATAAATATTTGATGCCGTTGACTTCGGAGTCACCTAGTGCAG”, the binding signal was 12300 fluorescence intensity (a.u.).

On to “ACACCGCTGACTTTTTAAAACATGTTTTACCGTTCGTCTTCGGAGTCACCTAGTGCAG”, for which the binding signal was 13600 fluorescence intensity (a.u.).

In the case of “GTATGGTTGGTTGGTTGGTTTGTTGGGTTTCTCCCCGGCCCGGAGTCACCTAGTGCAG”, the binding signal was 33300 fluorescence intensity (a.u.).

On to “GATTGGGTTGTTTGCGGGGCTAAGTTCCTAATTTTAATGACGGAGTCACCTAGTGCAG”, for which the binding signal was 11500 fluorescence intensity (a.u.).

For “ATAAATGACGCCGTTGATTTTTTCTCACATGTTTGACCATCGGAGTCACCTAGTGCAG”, the binding signal is 10500 fluorescence intensity (a.u.).

Regarding “GCTTCACCTTCGGCTTCGACTTCGGCTTCGTTTCCTCTTCCGGAGTCACCTAGTGCAG”, the binding signal was 18600 fluorescence intensity (a.u.).

With “GGTTGTAATCTATAGGGGTCCTTGTATAGAAATATCGTTTCGGAGTCACCTAGTGCAG”, the binding signal was 8880 fluorescence intensity (a.u.).

For the sequence “GTTCATCAATCTACTGTACTGGCCTCCTTCTCAGCTCTCACGGAGTCACCTAGTGCAG”, the binding signal is 9300 fluorescence intensity (a.u.).

For “GCGCTCGCCGCTGCCGCAAGCTCGCCTCCGACCCCGGCCACGGAGTCACCTAGTGCAG”, the binding signal was 9530 fluorescence intensity (a.u.).

On to “GGGGAGGTTGCTGCTGCTGCTGGGCGGGTGGGCGGAGGGGCGGAGTCACCTAGTGCAG”, for which the binding signal was 28100 fluorescence intensity (a.u.).

“GGGCGGGTTTGGATTTTTATTTGGTTTTCCTATGGAGTCCCGGAGTCACCTAGTGCAG”: the binding signal was 17800 fluorescence intensity (a.u.).

Consider “CGCCGCCACCGCGACTCCTCGCATTCGTCCCCACCACATCCGGAGTCACCTAGTGCAG”, for which the binding signal was 9990 fluorescence intensity (a.u.).

Consider “TTCGGGTTCAATTTCAGGTTCAGTCGCTTGCTTGGTGCTTCGGAGTCACCTAGTGCAG”, for which the binding signal is 8960 fluorescence intensity (a.u.).

Turning to “CGGTTGCTCCTTTGCCTAATCACTCAATTCCAGTAACTTTCGGAGTCACCTAGTGCAG”, the binding signal is 8760 fluorescence intensity (a.u.).

In the case of “AATTGTAAAGTTGACTTTAATGTTTTTTTTATTGTGGTTTCGGAGTCACCTAGTGCAG”, the binding signal is 8740 fluorescence intensity (a.u.).

Consider “CCCTCCCGTCAGTTGACCGTTAGTTGACCGTGTATTTTCTCGGAGTCACCTAGTGCAG”, for which the binding signal was 12200 fluorescence intensity (a.u.).

Regarding “CCTTTCGTTTTATATTATAATTCGTTTTGACTTTTTTCTTCGGAGTCACCTAGTGCAG”, the binding signal was 10500 fluorescence intensity (a.u.).

Take “GAGCACATACTTTGGTCATTAATGGTGATTATAATGATATCGGAGTCACCTAGTGCAG”: the binding signal was 8820 fluorescence intensity (a.u.).

“ACCCATTACAACCCTGTAGTACATGCCACACCGTTTGACACGGAGTCACCTAGTGCAG”: the binding signal was 10800 fluorescence intensity (a.u.).

In the case of “CCACCGCCCGCCGTCGTCTCTCTCTCTCTCTCTCTCTCTTCGGAGTCACCTAGTGCAG”, the binding signal was 9970 fluorescence intensity (a.u.).

In the case of “TGTTTGACTTTTTTCTTGGTTAAAATTCTTTAAATTTGATCGGAGTCACCTAGTGCAG”, the binding signal is 18900 fluorescence intensity (a.u.).

Take “GATTGTATATGCCTGATAGGACTAGTTAGTGTGTTTTCTTCGGAGTCACCTAGTGCAG”: the binding signal is 9220 fluorescence intensity (a.u.).

With “CGACTCCGACCTCTGCTCTCTTCCTTTTACACCCCATATCCGGAGTCACCTAGTGCAG”, the binding signal was 11100 fluorescence intensity (a.u.).

For “TTGTGAGTGTGTATGTGTTTATGGTGTGTAATTTTTTTTACGGAGTCACCTAGTGCAG”, the binding signal is 9320 fluorescence intensity (a.u.).

Regarding “TTTAAAAGTCAACGGCGTCAGAGGGAGTATATATTTTAGCCGGAGTCACCTAGTGCAG”, the binding signal is 9840 fluorescence intensity (a.u.).

As for “GGATTTTAAGTTTTTACTTGCACTGTTTGACCATTCGTCTCGGAGTCACCTAGTGCAG”, the binding signal is 9200 fluorescence intensity (a.u.).

Regarding “TCTCGAGGTTGTTACATTGTACTTGTCGCTAGCTCGTCATCGGAGTCACCTAGTGCAG”, the binding signal was 8400 fluorescence intensity (a.u.).

With “TTGCTCTTGTTAATGTTTGGCTTTCTTCTTCTTCTGCTGCCGGAGTCACCTAGTGCAG”, the binding signal was 8600 fluorescence intensity (a.u.).

Take “AATGGGTGTTTTTTTAGTTGTTGTGTGTGTTTGGACGATTCGGAGTCACCTAGTGCAG”: the binding signal is 10400 fluorescence intensity (a.u.).

As for “CGTGCATCCGCTGCGCTGTGCTGCCATTTCTCTTCAGCTTCGGAGTCACCTAGTGCAG”, the binding signal was 10600 fluorescence intensity (a.u.).

As to “CTATTTTATAAAATCTTTGTTTATGCATACCAGCTAAATTCGGAGTCACCTAGTGCAG”, the binding signal is 8800 fluorescence intensity (a.u.).

On to “TTCGTTCCGATTCTTTTTTTTTCATTTGCTATGCATCTTCCGGAGTCACCTAGTGCAG”, for which the binding signal is 11000 fluorescence intensity (a.u.).

As for “GGCTGGTTTGGTTTGTGGCTAAAATTGGCCTTACCAATTTCGGAGTCACCTAGTGCAG”, the binding signal was 10500 fluorescence intensity (a.u.).

In the case of “GAGGACTGGGCGAAGGGGTGGAAGAAAATGTGGTTGTCGACGGAGTCACCTAGTGCAG”, the binding signal is 8580 fluorescence intensity (a.u.).
